Among all 2,400 compounds or so, about 1,500 (62%) were called active. No stated cut-off is given here; in the data, active means inhibition above about 22%; inactive means the rest. So high a share suggests a set chosen from earlier hits. Only a selection was taken, and actives are over-represented in it overall.
Each molecule was assayed against Melanin-concentrating hormone receptor 1 (Homo sapiens) (UniProt Q99705) (assay: antagonism of human MCHR1 receptor – cell-based, fluorescence, counter-screen for GPR7 antagonist project (AID 2148;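 further: 0% = vehicle with agonist and 100% = vehicle without agonist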)). Conditions: MCHR1-expressing cells, fluorescence antagonist assay; at 4.4 µM; active compounds read high.
In the case of `CCOC(=O)C1(Cc2ccc(Cl)cc2)CCN(C(C)CCn2cccn2)CC1` (stereo not drawn), the inhibition is reported as 26% (active). For `COc1ccc(Br)cc1CNCCc1cccc(Cl)c1`, the inhibition was 44.1% (active). With `CCOc1ccc(-c2cc(C)[n+](CCN(CC)CC)c(-c3ccc(OCC)cc3)c2)cc1` the inhibition was 46.5% (active).
